# PubChem BioAssay AID651640 (Broad Institute, 2012)
# Several values for one entry are separate records, joined by “and”; a condition that tells them apart may be missing. Identical values can stand only once. Screen size: about 350,000 compounds; about 6,000 (1.7%) were called active. About 5% were inconclusive and are not listed. This is one part of a sample in which actives are shown more often than they occur. A number with no mark means an inactive call. Rule as the data show it: active = CPE inhibition above about 20% (passing the limit was not always enough); inconclusive = no clear call, values can overlap the other calls; tested in BHK-21 cells.
# Experiment: protection of cells from dengue 2 killing – plate reader, single concentration, primary screen (AID 651640);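 also: 0% = median of neutral control wells and 100% = median of positive control wells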
# Conditions: DENV2-infected cells, cytopathic effect rescue, at 9.99 µM, hits give high values
row,SMILES,CPE inhibition
1,O=C(Cc1ccccc1)N1C[C@H]2[C@@H](c3ccccc31)[C@H](CO)N2C(=O)C1CCOCC1,2%
2,COc1ccc(CN2[C@H](CO)[C@@H]3c4ccccc4N(C(=O)C4CC4)C[C@@H]32)cc1,26.1% (active)
3,COc1ccc(/C=C/C(=O)c2ccc(OC)cc2O)cc1,64.1% (active)
4,COc1ccccc1CNC(=O)C[C@@H]1C[C@@H]2c3cc(NC(=O)C4CCOCC4)ccc3O[C@@H]2[C@@H](CO)O1,2.24%
5,CNC[C@@H]1Oc2cc(C#CC3CCCC3)ccc2S(=O)(=O)N([C@@H](C)CO)C[C@@H]1C,3.46%
6,O=C(O)c1ccccc1-c1cccc2nncn12,-0.993%
7,COc1ccccc1C(=O)NCCC(=O)NCC(c1ccco1)N1CCCCC1 (stereo not given),-2.74%
8,C[C@@H]1CCCCO[C@H](CN(C)CC2CC2)[C@@H](C)CN([C@H](C)CO)C(=O)c2cc(NC(=O)Cc3ccccc3)ccc2O1,13.5%
9,CCCN1C[C@@H](C)[C@@H](OC)CN(C)C(=O)c2cc(NC(=O)c3ccccc3)ccc2OC[C@H]1C,-10.4%
10,COCC(=O)Nc1ccc2c(c1)OC[C@@H](C)N(C(=O)c1cnccn1)C[C@H](C)[C@H](OC)CN(C)C2=O,-10.2%
11,C[C@@H]1CN([C@H](C)CO)C(=O)Cc2cc(NC(=O)c3ccncc3)ccc2O[C@H]1CN(C)S(=O)(=O)c1cccs1,19.1%
12,COc1cccc(C(=O)N2C[C@@H]3[C@H](c4ccccc42)[C@H](CO)N3Cc2ccccc2F)c1,6.58%
13,C[C@@H]1CN([C@@H](C)CO)C(=O)c2cccc(NC(=O)CCCCCC(=O)Nc3ccccc3N)c2O[C@H]1CN(C)C(=O)Nc1ccccc1,4.08%
14,Cc1noc(C)c1NC(=O)Nc1ccc2c(c1)C(=O)N([C@@H](C)CO)C[C@H](C)[C@H](CN(C)S(=O)(=O)c1cn(C)cn1)OCCCC[C@@H](C)O2,-4.2%
15,Cc1ccccc1C1=NC(C(F)(F)F)(C(F)(F)F)c2c(n(-c3ccc(F)cc3)c(=O)[nH]c2=O)N1,22.3% (active)
16,CCOC(=O)c1cccc(NC(=O)CCOc2ccccc2)c1,-0.064%
17,COc1ccc(C(=O)NCCCN2CCOCC2)cc1Br,8.89%
18,C[C@@H]1CN([C@H](C)CO)S(=O)(=O)c2ccc(C#C[C@@H](C)O)cc2O[C@H]1CN(C)C(=O)CC1CC1,-1.93%
19,CCOC(=O)[C@]12CCCC=C1N(Cc1ccc3c(c1)OCO3)C(=O)[C@H](CC(=O)N1CCN(C(=O)c3ccco3)CC1)C2,-2.94%
20,CO[C@H]1CN(C)C(=O)c2ccc(NC(=O)C3CC3)cc2OC[C@H](C)N(C(=O)CN2CCOCC2)C[C@@H]1C,-2.69%
21,C[C@@H]1CCCCO[C@@H](CN(C)C(=O)CCC(F)(F)F)[C@@H](C)CN([C@H](C)CO)C(=O)c2cc(NC(=O)CCC(F)(F)F)ccc2O1,4.89%
22,CCCC(=O)Nc1ccc2c(c1)C(=O)N(C)[C@H]1CC[C@@H](CC(=O)NCc3ccccc3)O[C@@H]1CO2,-7.15%

row,SMILES,CPE inhibition
1,C/C=C/c1ccc([C@@H]2[C@@H](CO)N(CC3CCCC3)C23CN(S(=O)(=O)CC)C3)cc1,-5.75%
2,O=C(C[C@@H]1C=C[C@@H](NC(=O)c2ccccn2)[C@@H](CO)O1)NCc1cc(F)cc(F)c1,-1.09%
3,CCCCCCn1c(=O)n2n(c1=O)C[C@]1(OC(=O)NCc3ccc(OC)c(OC)c3)CN(S(=O)(=O)c3ccc(C)cc3)C[C@]1(O)C2,33.2% (active)
4,C[C@@H]1CN([C@H](C)CO)C(=O)c2cc(NC(=O)Nc3ccc4c(c3)OCO4)ccc2O[C@@H](C)CCCCO[C@@H]1CN(C)Cc1ccc2c(c1)OCO2,-24.7%
5,Cc1ccc(N2CC(C(=O)N3CCC4(CC3)CC(=O)c3ccccc3O4)CC2=O)cc1C (stereo not given),-6.93%
6,C[C@@H]1CN([C@@H](C)CO)C(=O)c2cc(NS(C)(=O)=O)ccc2O[C@@H]1CN(C)C(=O)Nc1ccccc1,4.47%
7,CN1c2ccc(-c3ccc(C#N)cc3)cc2[C@@H]2[C@@H](CCN2S(=O)(=O)c2cccc(F)c2)[C@@H]1CO,2.27%
8,CCS(=O)(=O)N1CC2(CN(Cc3cc(F)ccc3F)[C@@H](CO)c3c2c2ccc(OC)cc2n3C)C1,-8.85%
9,O=C(COc1ccccc1)Nc1ccc(N2CCN(C(=O)c3cccs3)CC2)cc1,21.9% (active)
10,COc1ccccc1S(=O)(=O)N[C@@H]1C=C[C@H](CC(=O)NCc2cccc(F)c2)O[C@H]1CO,41.8% (active)
11,CCc1ccc(OC(C)C(=O)Nc2ccc(S(=O)(=O)Nc3cc(C)on3)cc2)cc1 (stereo not given),2.4%
12,CCC(=O)N(C)C[C@H]1Oc2cc(C#CCOC)ccc2S(=O)(=O)N([C@H](C)CO)C[C@H]1C,77.3% (active)
13,C[C@H]1CN([C@@H](C)CO)C(=O)Cc2cc(NC(=O)C3CC3)ccc2O[C@@H]1CN(C)S(=O)(=O)c1cccs1,0.692%
14,COCCNC(=O)C[C@H]1CC[C@@H]2[C@H](COc3ccc(NC(=O)Nc4cccc(F)c4)cc3C(=O)N2C)O1,-0.175%
15,C[C@H](CO)N1C[C@H](C)[C@H](CN(C)S(=O)(=O)c2cn(C)cn2)OCCCC[C@H](C)Oc2ccc(N(C)C)cc2C1=O,1.23%
16,O=C(C[C@H]1C[C@H](C(=O)N2CCOCC2)[C@@]2(CCC3CCCC3)c3[nH]c4ccc(Cl)cc4c3CCN2C1=O)NCc1ccco1,88.4% (active)
17,CCOc1ccccc1Nc1ccc2nonc2c1[N+](=O)[O-],22.7% (active)
18,COCC(=O)Nc1ccc2c(c1)[C@H]1C[C@H](CC(=O)OC)O[C@@H](CO)[C@H]1O2,-10.3%
19,C[C@H]1CN([C@@H](C)CO)C(=O)c2cc(C#Cc3ccc(F)cc3)cnc2O[C@@H]1CN(C)C(=O)Nc1ccc(F)cc1,-4.85%
20,COc1cccc(NC(=O)CN(C)CC(=O)Nc2ccc3c(c2)CCC3)c1,4.15%
21,CCC1(c2ccccc2)NC(=O)N(CC(=O)c2ccc3c(c2)OCO3)C1=O (stereo not given),4.81%
22,O=C(C1CCN(S(=O)(=O)c2ccc(Br)s2)CC1)N1CCN(c2ccccc2)CC1,-4.17%

row,SMILES,CPE inhibition
1,CCOC(=O)C1=C(C)N(C[C@@H]2CC[C@@H](Cc3ccc(-c4ccccc4)cc3)O2)C(=O)NC1c1ccc([N+](=O)[O-])cc1 (stereo not given in full),49.3% (active)
2,CCCNC(=O)C[C@@H]1CC[C@@H]2[C@H](COc3ccc(NC(=O)C4CCOCC4)cc3C(=O)N2C)O1,11.7%
3,C[C@@H]1CN([C@@H](C)CO)C(=O)c2cc(NC(=O)Nc3cccc4ccccc34)ccc2O[C@H]1CN(C)Cc1ccc(Oc2ccccc2)cc1,29.3% (active)
4,CC(C)NC(=O)N(C)C[C@@H]1Oc2ccc(NC(=O)Cn3cnnn3)cc2CC(=O)N([C@H](C)CO)C[C@H]1C,-6.63%
5,Cc1cc(C(=O)O)ccc1[N+](=O)[O-],-17.9%
6,COc1ccc(S(=O)(=O)N[C@@H]2CC[C@H](CC(=O)N3CCc4ccccc4C3)O[C@H]2CO)cc1,2.67%
7,CCCCN1C(=O)C(=O)N(CC(=O)Nc2cccc(C(C)=O)c2)C1=O,-4.58%
8,C[C@@H]1CN([C@H](C)CO)C(=O)c2cc(NC(=O)Nc3ccccc3)ccc2O[C@@H](C)CCCCO[C@H]1CN(C)Cc1ccc(C(F)(F)F)cc1,-1.92%
9,CCc1cccc(NC(=O)O[C@H]2[C@H](OC(=O)Nc3ccccc3-c3ccccc3)[C@H](OC(=O)Nc3ccccc3-c3ccccc3)[C@@H](OC)O[C@@H]2CO)c1,1.23%
10,CO[C@@H]1CN(C)C(=O)c2cc(NC(=O)C3CC3)ccc2OC[C@H](C)N(C(=O)CN2CCOCC2)C[C@@H]1C,-10.9% and -2.35%
11,C[C@@H]1CN([C@@H](C)CO)C(=O)c2cc(NC(=O)CCCN(C)C)ccc2O[C@@H](C)CCCCO[C@@H]1CN(C)S(=O)(=O)c1ccc(Cl)cc1,-4.63%
12,CCCN1C[C@H](C)[C@H](OC)CN(C)C(=O)c2cc(NC(=O)C3CCOCC3)ccc2OC[C@@H]1C,-12%
13,CCCN1[C@H](C(=O)N2CCOCC2)[C@@H](CO)[C@@H]2Cn3c(ccc(/C=C/c4ccccc4)c3=O)[C@@H]21,14.1%
14,NC(=O)c1ccc(Nc2ccc3nonc3c2[N+](=O)[O-])cc1,-0.407%
15,CCOC(=O)N1CCN(Cc2nc3cc(NC(C)=O)ccc3n2C)CC1,-3.68%
16,Cc1noc(C)c1S(=O)(=O)N(C)C[C@@H]1OCc2ccccc2-c2ccccc2C(=O)N([C@@H](C)CO)C[C@H]1C,4.05%
17,Cc1ccc(-n2c(SCC(=O)N3CCC(C(=O)O)CC3)nc3ccccc3c2=O)cc1C,31.6% (active)
18,C[C@H](CO)N1C[C@H](C)[C@H](CN(C)Cc2cccnc2)Oc2ncc(C3=CCCC3)cc2C1=O,-1.52%
19,CN1c2ccc(-c3ccccc3)cc2[C@@H]2[C@@H](CCN2C(=O)c2ccccc2F)[C@@H]1CO,1.36%
20,O=C(C[C@H]1CC[C@H]2[C@@H](COC[C@@H](O)CN2Cc2nccs2)O1)NCc1ccccc1Cl,-3.47%
21,COc1ccc(NC(=O)Nc2cccc3c2O[C@H](CN(C)S(=O)(=O)c2ccc(F)cc2)[C@H](C)CN([C@H](C)CO)C3=O)cc1,-3.75%
